Experimental findings from PubChem BioAssay are described below.

The nature of assay [1]: stimulators of insulin release from INS-1E, primary screen, cell-based, 5 mM glucose, NPC library (AID 1117329;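 active means compound raises insulin release from rat beta cells at 5 mM glucose, no numeric limit stated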; further: reference of the scale not given here). The following applies: rat INS-1E insulin secretion, at 10 µM, active compounds read high.
The nature of assay [2]: growth inhibition of GSK3B-pretreated HCT116 cells – cell-based, CellTiter-Glo, 0.2 to 20 µM (AID 1117336;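 active means compounds lowering colon cancer cell viability after pretreatment blocking the GSK3B kinase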). The following applies: HCT116 viability after GSK3B inhibitor, at 20 µM, active compounds read high.
The nature of assay [3]: inhibition of endothelial tube formation, primary screen, imaging, VEGF stimulated, CD31 staining, tube area, NPC library (AID 1117340). As to conditions: VEGF-stimulated ADSC/ECFC co-culture, at 10 µM, active compounds read high.
Assay [4] can be described thus: GLP1 release stimulators, primary, NCI-H716, NPC library (AID 1117341;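 active means compound raises GLP1 secretion from the human gut endocrine cells, with no numeric limit stated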; further: reference of the scale not given here). As to conditions: NCI-H716 cells, at 10 µM, active compounds read high.
Assay [5] is described as follows: HCT116 colon cancer cell growth inhibition, primary screen, CellTiter-Glo luminescence, NPC library (AID 1117342;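 active means compounds that lower survival of HCT116 colon cancer cells in the luminescence readout, no numeric limit stated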). The following applies: at 20 µM (top of the series).
Assay [6] is described as follows: reduced SW480 viability measured with CellTiter-Glo, NPC library, primary (AID 1117343;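 active means compounds that lower viability of the colon cancer cells in the luminescence readout, with no numeric limit stated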). The following applies: CellTiter-Glo luminescence; at 20 µM (top of the series).
A short description of assay [7]: NPC library primary testing for decreased DLD-1 cell viability via CellTiter-Glo (AID 1117346;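 active means compounds that lower survival of DLD-1 colon cancer cells in the luminescence readout, no cutoff given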). The following applies: DLD-1 viability, CellTiter-Glo luminescence; at 20 µM (top of the series).
Assay [8] deals with 6-phosphogluconate dehydrogenase, decarboxylating (Homo sapiens) (UniProt P52209). As to the kind of experiment: inhibition of human phosphogluconate dehydrogenase – biochemical, recombinant enzyme, NADPH absorbance, primary screen (AID 1159550;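 active means at least 20% inhibition of 6-phosphogluconate dehydrogenase activity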). As to conditions: recombinant 6PGD, NADPH absorbance 341 nm; at 10 µM; active compounds read high.
Sequence of 6-phosphogluconate dehydrogenase, decarboxylating (Homo sapiens) (P52209 whole entry, looked up): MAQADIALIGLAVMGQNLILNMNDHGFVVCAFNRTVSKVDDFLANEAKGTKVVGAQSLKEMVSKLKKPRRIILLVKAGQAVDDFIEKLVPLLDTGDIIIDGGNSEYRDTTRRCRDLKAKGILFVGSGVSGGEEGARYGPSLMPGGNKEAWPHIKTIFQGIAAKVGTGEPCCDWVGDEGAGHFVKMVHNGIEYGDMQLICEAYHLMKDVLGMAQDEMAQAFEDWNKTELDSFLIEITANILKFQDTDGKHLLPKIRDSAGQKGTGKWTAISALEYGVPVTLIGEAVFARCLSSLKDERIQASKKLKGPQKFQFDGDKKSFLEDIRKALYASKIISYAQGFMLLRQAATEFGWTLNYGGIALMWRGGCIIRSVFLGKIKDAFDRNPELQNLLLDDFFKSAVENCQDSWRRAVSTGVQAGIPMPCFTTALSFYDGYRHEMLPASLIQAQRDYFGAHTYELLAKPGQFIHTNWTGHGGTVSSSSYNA

SMILES strings stand for the structures. A number with no mark means an inactive call. Active and inactive are the calls of the source.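 How the source made its calls, unless noted: active means compound that reduces growth-factor-driven endothelial tube area in a mixed cell culture, no cutoff stated; inactive means the rest.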

For `COc1cc2nc(N3CCN(C(=O)C4CCCO4)CC3)nc(N)c2cc1OC` (stereo not drawn), in assay [1], the insulin secretion stimulation was 0.35%. Moreover, in assay [2], the viability decrease is 7.5%. Further, in assay [3], the tube area decrease is 9.3%. In addition, the GLP1 secretion stimulation in assay [4] was 1.3%. Besides, the inhibition of viability in assay [5] was -9.1%. Also, the viability decrease (inhibition) in assay [6] was -2.8%; in assay [7] it was 5.5%.
With `C[N+]1(C)[C@@H]2CC(OC(=O)[C@H](CO)c3ccccc3)C[C@H]1[C@@H]1O[C@@H]12` (stereo partly drawn), the insulin secretion stimulation in assay [1] is 0.2%. For the same molecule, the viability decrease in assay [2] was -19.7%. Further, the tube area decrease in assay [3] was 5.6%. Further, in assay [4], the GLP1 secretion stimulation is -2.3%. In addition, the inhibition of viability in assay [5] was 2%. In addition, the viability decrease (inhibition) was -6.3% in assay [6] and -6.1% in assay [7]. For the same molecule, the inhibition in assay [8] was 0.481%.
Consider `Cc1c(NC(=O)c2cccnc2)c(=O)n(-c2ccccc2)n1C`, for which the insulin secretion stimulation in assay [1] is -1%. Moreover, the viability decrease in assay [2] was -14.1%. For the same molecule, the tube area decrease in assay [3] is 7.1%. Besides, in assay [4], the GLP1 secretion stimulation is -0.1%. For the same molecule, in assay [5], the inhibition of viability is -4.77%. For the same molecule, the results for the viability decrease (inhibition) in assay [6] and in assay [7] were 18.1% and -19.7%, respectively. Besides, the inhibition in assay [8] was -15.8%.
`Oc1ccc(OCc2ccccc2)cc1`: the insulin secretion stimulation in assay [1] is -0.6%. In addition, the viability decrease in assay [2] was -36.6%. Moreover, the tube area decrease in assay [3] is 0.5%. Further, the GLP1 secretion stimulation in assay [4] is 2.7%. Also, in assay [5], the inhibition of viability was -6.37%. For the same molecule, the viability decrease (inhibition) is 5.3% in assay [6] and 4.6% in assay [7].
Take `CCN(CC)CCNC(=O)c1cc(S(C)(=O)=O)ccc1OC`: in assay [1], the insulin secretion stimulation was 0.1%. In addition, the viability decrease in assay [2] is -23.6%. Moreover, in assay [3], the tube area decrease is 12%. Besides, in assay [4], the GLP1 secretion stimulation was 0.7%. In addition, the inhibition of viability in assay [5] was 1.13%. Also, the viability decrease (inhibition) in assay [6] is 10.9%; in assay [7], -4.3%. Besides, the inhibition in assay [8] was -8.37%.
In the case of `O=C(O)CCCC[C@@H]1SC[C@@H]2NC(=O)N[C@@H]21`, in assay [1], the insulin secretion stimulation is -0.9%. Besides, the viability decrease in assay [2] was -1.65%. The tube area decrease in assay [3] was -24.1%. Also, the GLP1 secretion stimulation in assay [4] was 1.6%. Moreover, the inhibition of viability in assay [5] was -15%. For the same molecule, the viability decrease (inhibition) in assay [6] is 33.7%; in assay [7], 4.5%. Further, the inhibition in assay [8] is 12.7%.
Consider `CN(C)CCOC(=O)C(c1ccccc1)C1(O)CCCC1` (stereo not drawn), for which the insulin secretion stimulation in assay [1] was 0.2%. For the same molecule, the viability decrease in assay [2] is -18%. Also, the tube area decrease in assay [3] was -3.4%. Besides, the GLP1 secretion stimulation in assay [4] was -3.8%. Moreover, in assay [5], the inhibition of viability was 50.1% (active). Moreover, the viability decrease (inhibition) in assay [6] was 20.7%; in assay [7], 31.8%. Further, the inhibition in assay [8] is -0.0978%.
`O=C(OCc1ccccc1)c1ccccc1`: in assay [1], the insulin secretion stimulation is 0.7%. For the same molecule, the viability decrease in assay [2] is -5.3%. In addition, the tube area decrease in assay [3] is 5.6%. The GLP1 secretion stimulation in assay [4] was -2.6%. Besides, in assay [5], the inhibition of viability is 10.4%. Also, the viability decrease (inhibition) in assay [6] was -12.6%; in assay [7] it was -9.1%. For the same molecule, the inhibition in assay [8] was -0.0939%.
For `O=C(CCCCC(=O)Nc1c(I)cc(I)c(C(=O)O)c1I)Nc1c(I)cc(I)c(C(=O)O)c1I`, the insulin secretion stimulation in assay [1] is -1.2%. The viability decrease in assay [2] is -15.2%. Besides, the tube area decrease in assay [3] was 5.5%. Also, in assay [4], the GLP1 secretion stimulation is -3.5%. Also, the inhibition of viability in assay [5] was -1.4%. The viability decrease (inhibition) in assay [6] is 7.4%; in assay [7] it was -2.6%. Further, the inhibition in assay [8] was 15.2%.
For `COc1cc(N)c(Cl)cc1C(=O)NC1CCN(Cc2ccccc2)CC1`, in assay [1], the insulin secretion stimulation was 9.3%. The viability decrease in assay [2] was -6.7%. In assay [3], the tube area decrease is 5.3%. The GLP1 secretion stimulation in assay [4] was -0.7%. For the same molecule, the inhibition of viability in assay [5] is 38.2%. Also, the viability decrease (inhibition) in assay [6] was 26.2%; in assay [7], 6.4%. For the same molecule, the inhibition in assay [8] is -7.99%.
As for `Cc1oncc1C(=O)Nc1ccc(C(F)(F)F)cc1`, the insulin secretion stimulation in assay [1] was -1.5%. In assay [2], the viability decrease was 40%. The tube area decrease in assay [3] is 32%. In addition, the GLP1 secretion stimulation in assay [4] is 9%. Besides, the inhibition of viability in assay [5] was 38.7%. Besides, the values for the viability decrease (inhibition) in assay [6] and in assay [7] were 39.1% and 22%, respectively. Moreover, the inhibition in assay [8] is -7%.
For the molecule `C[n+]1cc2c3c(ccc2c2ccc4cc5c(cc4c21)OCO5)OCO3`, the insulin secretion stimulation in assay [1] was -3.7%. Further, the viability decrease in assay [2] was 99.8% (active). In addition, in assay [3], the tube area decrease is 104% (active). For the same molecule, in assay [4], the GLP1 secretion stimulation was 27.5% (active). Also, the inhibition of viability in assay [5] is 102% (active). In addition, the viability decrease (inhibition) in assay [6] was 141% (active); in assay [7], 105% (active). Besides, in assay [8], the inhibition is 11.1%.
Take `COc1cnc(NS(=O)(=O)c2ccc(N)cc2)nc1`: the insulin secretion stimulation in assay [1] was 1.9%. For the same molecule, the viability decrease in assay [2] was -21.6%. Besides, in assay [3], the tube area decrease was -5.6%. Besides, the GLP1 secretion stimulation in assay [4] was 0.5%. Also, in assay [5], the inhibition of viability was -7.43%. The values for the viability decrease (inhibition) in assay [6] and in assay [7] were 23.4% and -14.6%, respectively. For the same molecule, in assay [8], the inhibition is -8.19%.
As for `O=NN(CCCl)C(=O)NCCCl`, the insulin secretion stimulation in assay [1] was -0.1%. Besides, the viability decrease in assay [2] is -5.7%. For the same molecule, the tube area decrease in assay [3] is 23.1%. In addition, in assay [4], the GLP1 secretion stimulation is 2.2%. In addition, the inhibition of viability in assay [5] is -16.5%. Moreover, the figures for the viability decrease (inhibition) in assay [6] and in assay [7] were 18.8% and -24.6%, respectively. In assay [8], the inhibition is 0.0871%.
Regarding `NC1CCN(c2nc3c(cc2F)c(=O)c(C(=O)O)cn3-c2ccc(F)cc2F)C1` (stereo not drawn), the insulin secretion stimulation in assay [1] is 3.3%. The viability decrease in assay [2] was 24.4%. In addition, the tube area decrease in assay [3] is 3.6%. In addition, the GLP1 secretion stimulation in assay [4] is 2.2%. Moreover, in assay [5], the inhibition of viability is -9.3%. The viability decrease (inhibition) in assay [6] was -19.3%; in assay [7] it was -39.1%.
`Cc1scc2c1N(C(=O)CN1CCN(C)CC1)c1ccccc1NC2=O`: the insulin secretion stimulation in assay [1] was 4%. Also, the viability decrease in assay [2] is -15.9%. Besides, the tube area decrease in assay [3] is -6.3%. In addition, in assay [4], the GLP1 secretion stimulation is -2.6%. In addition, the inhibition of viability in assay [5] was -4.6%. For the same molecule, the results for the viability decrease (inhibition) in assay [6] and in assay [7] were 2% and 1.4% (active), respectively. Also, the inhibition in assay [8] is 10.3%.
For the molecule `S=P(N1CC1)(N1CC1)N1CC1`, in assay [1], the insulin secretion stimulation was 1.3%. The viability decrease in assay [2] was 16.4%. Moreover, the tube area decrease in assay [3] is 35.1%. The GLP1 secretion stimulation in assay [4] is -2.2%. Besides, in assay [5], the inhibition of viability is 22.3%. Also, the figures for the viability decrease (inhibition) in assay [6] and in assay [7] were 33.3% and 18.9%, respectively. In addition, in assay [8], the inhibition is -6.76%.
